An excerpt weighted towards active compounds, which were near 3.2% of everything screened.
Mtb FBA inh – Mtb FBA enzyme inhibitors, primary screen, biochemical, fluorescence, strain H37Rv; 360,000 tested, 2.3% active; inhibition, % at 1 µM; purified M. tuberculosis FBA, fluorescence read-out; AID 588726, 2011; in the data active = inhibition above about 27%;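 note: 0% = vehicle and 100% = reference inhibitor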
UGM FP inh – M. tuberculosis UGM enzyme inhibitors, primary screen, biochemical, fluorescence polarization, single point; UDP-galactopyranose mutase (Mycobacterium tuberculosis (strain ATCC 25618 / H37Rv)), …; purified UGM, fluorescence polarization probe displacement; inhibition, % at 10 µM; 320,000 tested, 0.06% active; AID 504406, 2011; in the data active = inhibition above about 10%, passing the limit was not always enough
Target sequence (P9WIQ1 whole entry, looked up): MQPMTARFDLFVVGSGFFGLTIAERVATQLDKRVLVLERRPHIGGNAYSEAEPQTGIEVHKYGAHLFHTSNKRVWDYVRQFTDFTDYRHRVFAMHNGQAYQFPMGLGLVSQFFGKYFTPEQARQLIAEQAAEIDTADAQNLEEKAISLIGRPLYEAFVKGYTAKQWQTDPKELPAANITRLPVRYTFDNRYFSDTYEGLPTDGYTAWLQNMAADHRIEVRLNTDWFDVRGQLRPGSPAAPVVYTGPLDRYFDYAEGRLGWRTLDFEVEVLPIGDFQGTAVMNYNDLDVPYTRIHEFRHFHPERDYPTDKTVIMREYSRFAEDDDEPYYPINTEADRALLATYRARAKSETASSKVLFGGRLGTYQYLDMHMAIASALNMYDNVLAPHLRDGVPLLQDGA
GDH-TPI counter – GDH-TPI coupling enzyme inhibitors, primary screen, artefact control for M. tuberculosis FBA inhibitor project, biochemical, absorbance, full deck; GDH-TPI coupled enzyme counterscreen, NADH absorbance; inhibition, % at 4.8 µM; 360,000 tested, 1.2% active; AID 588335, 2011; in the data active = inhibition above about 30%;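 note: 0% = DMSO wells and 100% = wells lacking the enzyme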
Mtb betalactam – beta-lactam sensitization of Mtb H37Rv, H37Rv; M. tuberculosis H37Rv growth with meropenem, percent inhibition; inhibition, % at 25 µM; 330,000 tested, 0.27% active; call rule not given here;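 note: growth measured after seven days incubation then overnight dye step; 0% = bacteria only wells and 100% = bacteria with antibiotic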
PriA SSB inh – inhibitors of Klebsiella pneumoniae PriA binding to SSB C-terminal tail, primary screen, biochemical, AlphaScreen | AlphaScreen SSBct-PriA binding, biotinylated peptide | inhibition, % at 33 µM | 430,000 tested, 0.6% active | AID 1272365, 2023; in the data active = inhibition mostly above about 37%, no sharp cut-off; inactive = mostly below about 20%;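 note: plate controls were negative control peptide for no effect and reference peptide for full effect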
Rv3671c protease – Rv3671c serine protease inhibitors, primary screen, biochemical, fluorescence polarization, M. tuberculosis H37Rv | P9WHR9 | inhibition, % at 5.96 µM | 320,000 tested, 0.048% active | AID 2606, 2010; in the data active = inhibition above about 38%;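 note: extracellular domain of Rv3671c used as enzyme; 0% = enzyme with DMSO and 100% = no enzyme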
The depositor's hits bear a star.

`O=C(c1ccc(-n2cccc2)cc1)N1CCC(Oc2cnccn2)CC1` gave PriA SSB inh 24.0.
Screening COc1cccc(Cn2c3ccc(NC(=O)CC(C)C(F)(F)F)cc3c(=O)n2C)c1 (centres undefined) returned Mtb FBA inh 142.8* and GDH-TPI counter 8.9.
`Cc1ccc(CCC(=O)Nc2ccc(Cl)c([N+](=O)[O-])c2)o1` gave PriA SSB inh 48.0*.
CC(C)Cc1cc(C(=O)NCc2ccco2)no1 was read as Mtb FBA inh -2.5, UGM FP inh 1.2, GDH-TPI counter -1.4, Mtb betalactam 0.8, PriA SSB inh 95.5* and Rv3671c protease -7.4.
For C#CCn1c(=NC(=O)c2cccs2)sc2cccc(OC)c21 the results were Mtb FBA inh 6.4, UGM FP inh 3.1, GDH-TPI counter 30.8*, Mtb betalactam 7.8, PriA SSB inh -7.4 and Rv3671c protease -37.0.
O=C(c1ccco1)N1N=C(c2cccs2)CC1c1ccc(F)cc1 (centres undefined) was read as Mtb FBA inh 1.4, UGM FP inh 2.1, GDH-TPI counter 20.6, Mtb betalactam -6.2, PriA SSB inh -12.0 and Rv3671c protease -4.6.
COc1cc(N/N=C/c2ccccc2O)ncn1 was read as Mtb FBA inh 2.8, UGM FP inh 2.2, GDH-TPI counter 46.9*, Mtb betalactam 94.5 and Rv3671c protease -2.4.
`O=C(c1ccc2c3c(cccc13)CC2)C1CCCN(Cc2ccncc2)C1` (centres undefined) gave Mtb FBA inh 12.0, UGM FP inh 2.2, GDH-TPI counter 18.2, Mtb betalactam 48.9, PriA SSB inh 1.4 and Rv3671c protease -3.8.
Screening O=C(O)COc1ccccc1/C=N/NC(=O)c1ccc(F)cc1 returned Mtb FBA inh -1.4, UGM FP inh 3.0, GDH-TPI counter 46.3*, Mtb betalactam -2.0 and Rv3671c protease -2.2.
Cc1ccccc1Cn1cccc(C(=O)Nc2cccc(Cl)c2Cl)c1=O was read as PriA SSB inh 1.0.
Screening CC1CCN(Cc2c(O)ccc3c(=O)c(-c4nc5ccccc5s4)c(N)oc23)CC1 returned Mtb FBA inh 8.9, UGM FP inh 0.2, GDH-TPI counter 16.3, Mtb betalactam 79.9, PriA SSB inh -2.4 and Rv3671c protease -18.7.
CSc1cc(-c2ccccc2)[nH]c(=O)c1C#N was read as Mtb FBA inh 34.2*, UGM FP inh 3.0, GDH-TPI counter 18.8, Mtb betalactam -2.0, PriA SSB inh -0.2 and Rv3671c protease 4.8.
For O=C(COc1ccc(Cl)cc1)Nc1nnc(-c2ccc(Br)cc2)o1 the results were PriA SSB inh 7.0.
`COc1ccc(C(=O)/C=C/c2ccc(OCc3ccccc3)cc2)cc1CSCC(=O)O` gave Mtb FBA inh -0.1, UGM FP inh 0.2, GDH-TPI counter 40.2*, Mtb betalactam 69.2 and PriA SSB inh -2.6.
`Cc1cc(OCC(=O)NC2CCN(Cc3ccccc3)CC2)c2c(C)cc(=O)oc2c1` gave Mtb FBA inh 19.4, UGM FP inh -1.2, GDH-TPI counter 0.4, Mtb betalactam -0.6, PriA SSB inh -10.7 and Rv3671c protease -12.4.
CCOC(=O)c1cc2c(nc1N)CC(C)(CC)OC2 (centres undefined) was read as Mtb FBA inh 111.9*, UGM FP inh 1.3, GDH-TPI counter 14.5, Mtb betalactam 8.4, PriA SSB inh -11.8 and Rv3671c protease 5.7.
Screening CC(=NNc1ccc(C(=O)c2c(C)cc3ccccn23)cc1[N+](=O)[O-])c1ccc(O)cc1 returned PriA SSB inh 2.4.
Screening c1nc(SCc2ccc3c(c2)OCO3)c2c3c(sc2n1)CCCCC3 returned PriA SSB inh -11.0.
O=C(Nc1cnc(N2CCOCC2)nc1)C1CCCO1 (centres undefined) was read as PriA SSB inh -14.0.
For COc1ccc(-c2nc(C#N)c(NCCCN3CCOCC3)o2)cc1 the results were Mtb FBA inh 149.3*, UGM FP inh -0.1, GDH-TPI counter 11.1, Mtb betalactam 0.6, PriA SSB inh -7.4 and Rv3671c protease -3.6.
